# Laboratory results as given in PubChem BioAssay (EPA / NIEHS).
# Active and inactive are the calls of the source. Rule for the calls: active = hit-call score of the fitted dose curve at least 0.9, where 1 is the maximum; inconclusive = response in the unintended direction; inactive = score below 0.9.
# Assay: Tanguay_ZF_120hpf_ActivityScore_legacy: (Legacy) Oregon State University Tanguay Lab 120 Hour Post-fertilization zebrafish Assay Score for Activity (AID 2283742);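 for AC50: static exposure from 6 hpf until 120 hpf at 28 °C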
# Procedure: Tanguay_ZF_120hpf_legacy is a whole embryo, multiplexed endpoint assay using zebrafish larvae exposed for 120 hours post fertilization on a 96-well plate.Tanguay_ZF_120hpf_ActivityScore_legacy is one of one assay component(s) measured or calculated from the Tanguay_ZF_120hpf_legacy assay. It is designed to make measurements of developmental malformations and mortality as detected with brightfield microscopy and combines scoring from 18 other assay components measuring more specific morphologies.Data from the assay component Tanguay_ZF_120hpf_ActivityScore_legacy was analyzed into 1 assay endpoints. This assay endpoint, Tanguay_ZF_120hpf_ActivityScore_legacy, was analyzed in the positive analysis fitting direction relative to DMSO as the negative control and baseline of activity. Using a type of morphology reporter, gain-of-signal activity can be used to understand changes in developmentals as they relate to the whole embryo. To generalize the intended target to other relatable targets, this assay endpoint is annotated to the zebrafish development intended target family, where the subfamily is embryonic morphogenesis and mortality.
# Zebrafish husbandry: Tropical 5D wild-type adult zebrafish were housed in at an approximate density of 1000 per 100 gallon tank at the Sinnhuber Aquatic Research Laboratory, Oregon State University, Corvallis, OR. Each tank was kept at standard laboratory conditions of 28C on a 14-h light/10-h dark photoperiod in fish water consisting of reverse osmosis water supplemented with a commercially available salt (Instant Ocean). Spawning funnels were placed into the tanks the night prior, and embryos were collected and staged. To increase bioavailability, the chorion was enzymatically removed using pronase (63.6mg/ml, >/= 3.5U/mg, Sigma-Aldrich: P5147) at 4 hours post fertilization (hpf) using a custom automated dechorionator.Chemical exposures: Six hpf dechorionated embryos were placed 1 embryo per well in a 96-well plate prefilled with 90 ul of EM using automated embryo placement systems (AEPS). Ten microliters of each row of dilution plate 2 was added to 2 exposure plates. The final DMSO concentration used was 0.64% (vol/vol). Thirty-two embryos were also exposed to 5uM trimethyltin chloride (positive control). Plates were sealed to prevent evaporation and foil covered to reduce light exposure and kept in a 28C incubator. Embryos were statically exposed until 120 hpf. At 24 hpf, embryos were assessed for photomotor response using a custom photomotor response analysis tool (PRAT) and for developmental toxicity endpoints (MO24: mortality at 24 hpf, DP: developmental progression, SM: spontaneous movement, and NC: notochord distortion). At 120 hpf, locomotor activity was measured using Viewpoint Zebralab and assessed for 18 endpoints. Zebrafish acquisition and analysis program (ZAAP), a custom program designed to inventory, acquire, and manage zebrafish data, was used to collect developmental endpoints as either present or absent (i.e., binary responses were recorded). If mortality occurred for an embryo (at either 24 or 120 hpf), the non-mortality endpoints were not measured.
Compound,outcome,AC50
O=C(O)C1(c2ccc3c(c2)OC[C@H](Cc2ccc(-c4ccccc4)cc2)[C@H]3O)CCCC1,inactive,–
Oc1cc(Cl)c(Cl)cc1Cl,–,32.1 µM (active)
O=C(N[C@H]1CN2CCC1CC2)c1ccc2c(c1)OCCO2,inactive,–
CN(C)C(=S)S,–,0.00103 µM (active)
CC(C)O.CC(C)O.OCCN(CCO)CCO.OCCN(CCO)CCO.[Ti],inactive,–
CCCCCCCCCCCCc1cccc(S(=O)(=O)O)c1,inactive,–
Clc1cccc(Cl)c1,inactive,–
COc1ccccc1N,inactive,–
Cc1cc(C)cc(C)c1,inactive,–
N#Cc1cccnc1,inactive,–
CC(C)(C)c1ccccc1O,inactive,–
Oc1c(Cl)cc(Cl)cc1Cl,–,19.1 µM (active)
Clc1cccc(Cl)c1Cl,–,0.00446 µM (active)
OCCN(CCO)CCO,inactive,–
